# Data reported in PubChem BioAssay (Tox21).
# Inconclusive results are not listed. Where a call stands in place of a potency, no number is given. A number with no mark means an inactive call. The source made the active and inactive calls. The call rests on the fitted dose curve; in most records, active means well fitted curve in the direction sought with a large enough effect in the repeat runs; inconclusive means weak or mixed curves; inactive means no such curve, though single readings can be large; an effect the other way counts as inactive or inconclusive.
# What was measured:
# [1] = biological target: Cytochrome P450 2D6 (Homo sapiens) (UniProt P10635); assay: Cytochrome P450 Family 2 Subfamily D Member 6 (CYP2D6) small molecule antagonists: luciferase reporter qHTS assay (AID 1671196); further: nearly all actives have a fitted effect of over 50% in size; on activity change, negative = inhibition: series mostly up to about 120 µM
# How it was run: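 CYP2D6 activity was followed as luminescence from its luciferin product after a 1 h NADPH-driven reaction at room temperature. Enzyme-substrate mix and compound were pre-incubated for 10 min, and the signal was read 20 min after adding detection reagent.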
# [2] = biological target: Cytochrome P450 2C19 (Homo sapiens) (UniProt P33261); assay: Cytochrome P450 Family 2 Subfamily C Member 19 (CYP2C19) small molecule antagonists: luciferase reporter qHTS assay (AID 1671197); further: nearly all actives have a fitted effect of over 65% in size; on activity change, negative = inhibition: series mostly up to about 120 µM
# How it was run: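 P450-Glo CYP2C19 screening system; proluciferin substrate; DMSO compound stocks; 10 min RT preincubation; NADPH regeneration, 1 h at 37C; luciferin detection reagent, 20 min RT; luminescence as RLU.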
# [3] = biological target: Cytochrome P450 2C9 (Homo sapiens) (UniProt P11712); assay: Cytochrome P450 Family 2 Subfamily C Member 9 (CYP2C9) small molecule antagonists: luciferase reporter qHTS assay (AID 1671198); further: nearly all actives have a fitted effect of over 50% in size; on activity change, negative = inhibition: series mostly up to about 120 µM
# How it was run: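 CYP2C9 activity was measured with a P450-Glo proluciferin substrate. Enzyme–substrate mix was held with compound for 10 min at room temperature, then NADPH regeneration solution was added for 1 h at 37C. Luciferin product was read as luminescence.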
# [4] = biological target: Cytochrome P450 1A2 (Homo sapiens) (UniProt P05177); assay: Cytochrome P450 Family 1 Subfamily A Member 2 (CYP1A2) small molecule antagonists: luciferase reporter qHTS assay (AID 1671199); further: nearly all actives have a fitted effect of over 50% in size; on activity change, negative = inhibition: series mostly up to about 120 µM
# How it was run: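 Luminescence from luciferin formed by CYP1A2 from a proluciferin substrate, read 20 min after detection reagent. Compound was pre-incubated 10 min with enzyme-substrate, and reaction started with NADPH regeneration solution for 1 h at room temperature; furafylline control.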
# [5] = biological target: Voltage-gated inwardly rectifying potassium channel KCNH2 (Homo sapiens) (UniProt Q12809); assay: Human Ether-a-go-go-Related Gene (hERG) channel small molecule antagonists: fluorescence cell-based qHTS assay (AID 1671200); further: nearly all actives have a fitted effect of over 50% in size;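 on activity change, negative = inhibition: hERG-expressing U2OS cells given a thallium stimulus after FluxOR II dye loading; series mostly up to about 77 µM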
# How it was run: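 In this thallium-flux screen, overnight-cultured U2OS cells bearing the channel are dye-loaded in darkness for an hour, rested 10 min at room temperature, and then monitored kinetically at 480/540 nm for two minutes post-stimulus.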
# [6] = biological target: Cytochrome P450 3A4 (Homo sapiens) (UniProt P08684); assay: Cytochrome P450 Family 3 Subfamily A Member 4 (CYP3A4) small molecule antagonists: luciferase reporter qHTS assay (AID 1671201); further: nearly all actives have a fitted effect of over 50% in size; on activity change, negative = inhibition: series mostly up to about 120 µM
# How it was run: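 CYP3A4 activity was followed with a P450-Glo proluciferin substrate. Test compounds in DMSO were preincubated 10 min; NADPH regeneration then ran 1 h, and light output was read 20 min after detection reagent.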
# Potency means the concentration at half of the fitted maximal effect.
# Chain of Voltage-gated inwardly rectifying potassium channel KCNH2 (Homo sapiens) (Q12809 whole entry, looked up): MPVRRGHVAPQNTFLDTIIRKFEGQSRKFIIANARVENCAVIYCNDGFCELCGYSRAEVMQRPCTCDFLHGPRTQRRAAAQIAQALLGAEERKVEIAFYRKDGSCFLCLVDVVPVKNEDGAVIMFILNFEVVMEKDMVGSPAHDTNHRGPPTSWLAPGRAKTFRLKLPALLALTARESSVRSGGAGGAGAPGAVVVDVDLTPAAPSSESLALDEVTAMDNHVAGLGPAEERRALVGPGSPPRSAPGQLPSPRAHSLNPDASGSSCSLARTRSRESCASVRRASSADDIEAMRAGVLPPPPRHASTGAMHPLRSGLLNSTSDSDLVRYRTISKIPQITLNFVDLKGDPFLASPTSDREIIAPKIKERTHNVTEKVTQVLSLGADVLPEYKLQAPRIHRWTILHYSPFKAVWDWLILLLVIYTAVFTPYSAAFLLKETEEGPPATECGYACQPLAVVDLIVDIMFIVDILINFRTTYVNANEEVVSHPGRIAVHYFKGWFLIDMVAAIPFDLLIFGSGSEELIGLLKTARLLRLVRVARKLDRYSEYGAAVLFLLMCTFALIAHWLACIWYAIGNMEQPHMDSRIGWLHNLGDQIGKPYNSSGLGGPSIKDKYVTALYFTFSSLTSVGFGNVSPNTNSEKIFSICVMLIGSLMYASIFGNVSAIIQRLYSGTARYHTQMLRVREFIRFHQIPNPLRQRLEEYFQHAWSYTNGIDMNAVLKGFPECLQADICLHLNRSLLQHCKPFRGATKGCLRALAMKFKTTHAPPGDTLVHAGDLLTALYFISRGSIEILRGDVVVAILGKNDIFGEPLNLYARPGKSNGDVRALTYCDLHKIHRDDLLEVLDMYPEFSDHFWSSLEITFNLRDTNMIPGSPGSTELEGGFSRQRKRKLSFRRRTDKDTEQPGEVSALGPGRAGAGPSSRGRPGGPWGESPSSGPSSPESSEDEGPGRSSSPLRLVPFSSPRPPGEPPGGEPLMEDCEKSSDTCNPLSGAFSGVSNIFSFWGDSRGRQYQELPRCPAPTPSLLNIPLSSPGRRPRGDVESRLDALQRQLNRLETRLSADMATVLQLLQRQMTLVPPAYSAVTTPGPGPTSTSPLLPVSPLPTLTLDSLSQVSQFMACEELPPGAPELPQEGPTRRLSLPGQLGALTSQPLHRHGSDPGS
# Chain of Cytochrome P450 1A2 (Homo sapiens) (P05177 whole entry, looked up): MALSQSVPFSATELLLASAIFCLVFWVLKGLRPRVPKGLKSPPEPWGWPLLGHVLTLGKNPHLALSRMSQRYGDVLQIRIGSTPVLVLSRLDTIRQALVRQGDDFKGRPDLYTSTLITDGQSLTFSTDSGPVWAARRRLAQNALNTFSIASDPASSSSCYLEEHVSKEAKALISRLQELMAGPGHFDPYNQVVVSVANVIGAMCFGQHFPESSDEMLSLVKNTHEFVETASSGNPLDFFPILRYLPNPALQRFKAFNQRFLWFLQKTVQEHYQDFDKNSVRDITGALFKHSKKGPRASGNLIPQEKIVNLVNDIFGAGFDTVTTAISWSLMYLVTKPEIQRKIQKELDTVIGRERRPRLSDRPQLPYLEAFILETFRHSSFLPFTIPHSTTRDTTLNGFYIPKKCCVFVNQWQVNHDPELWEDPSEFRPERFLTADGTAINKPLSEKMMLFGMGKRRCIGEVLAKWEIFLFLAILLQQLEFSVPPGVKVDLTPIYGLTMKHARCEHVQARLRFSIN
# Chain of Cytochrome P450 2C9 (Homo sapiens) (P11712 whole entry, looked up): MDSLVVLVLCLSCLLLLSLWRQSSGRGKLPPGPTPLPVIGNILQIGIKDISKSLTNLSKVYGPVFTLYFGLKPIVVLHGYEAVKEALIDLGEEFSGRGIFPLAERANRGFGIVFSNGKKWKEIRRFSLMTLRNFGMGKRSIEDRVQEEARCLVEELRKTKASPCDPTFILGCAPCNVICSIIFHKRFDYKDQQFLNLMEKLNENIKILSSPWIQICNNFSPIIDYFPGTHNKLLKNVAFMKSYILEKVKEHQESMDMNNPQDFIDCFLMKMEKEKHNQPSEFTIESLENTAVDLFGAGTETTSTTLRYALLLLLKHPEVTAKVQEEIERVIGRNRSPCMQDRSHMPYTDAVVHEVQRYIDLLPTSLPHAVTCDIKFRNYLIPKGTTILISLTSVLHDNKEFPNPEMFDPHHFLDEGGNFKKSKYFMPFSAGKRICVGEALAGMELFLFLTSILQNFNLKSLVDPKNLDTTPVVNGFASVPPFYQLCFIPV
# Chain of Cytochrome P450 3A4 (Homo sapiens) (P08684 whole entry, looked up): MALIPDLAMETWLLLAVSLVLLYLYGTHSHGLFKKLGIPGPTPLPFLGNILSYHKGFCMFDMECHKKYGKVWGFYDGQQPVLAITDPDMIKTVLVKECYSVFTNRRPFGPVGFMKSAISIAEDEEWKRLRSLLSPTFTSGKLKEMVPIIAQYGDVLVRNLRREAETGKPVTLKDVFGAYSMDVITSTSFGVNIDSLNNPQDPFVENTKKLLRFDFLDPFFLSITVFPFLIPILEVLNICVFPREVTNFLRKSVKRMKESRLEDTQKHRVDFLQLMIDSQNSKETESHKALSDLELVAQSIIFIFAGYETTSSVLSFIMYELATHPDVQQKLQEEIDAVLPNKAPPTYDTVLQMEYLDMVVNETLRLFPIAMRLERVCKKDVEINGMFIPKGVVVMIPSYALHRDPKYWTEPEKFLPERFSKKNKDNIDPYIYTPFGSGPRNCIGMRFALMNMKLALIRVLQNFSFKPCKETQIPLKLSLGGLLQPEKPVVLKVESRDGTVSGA
# Chain of Cytochrome P450 2C19 (Homo sapiens) (P33261 whole entry, looked up): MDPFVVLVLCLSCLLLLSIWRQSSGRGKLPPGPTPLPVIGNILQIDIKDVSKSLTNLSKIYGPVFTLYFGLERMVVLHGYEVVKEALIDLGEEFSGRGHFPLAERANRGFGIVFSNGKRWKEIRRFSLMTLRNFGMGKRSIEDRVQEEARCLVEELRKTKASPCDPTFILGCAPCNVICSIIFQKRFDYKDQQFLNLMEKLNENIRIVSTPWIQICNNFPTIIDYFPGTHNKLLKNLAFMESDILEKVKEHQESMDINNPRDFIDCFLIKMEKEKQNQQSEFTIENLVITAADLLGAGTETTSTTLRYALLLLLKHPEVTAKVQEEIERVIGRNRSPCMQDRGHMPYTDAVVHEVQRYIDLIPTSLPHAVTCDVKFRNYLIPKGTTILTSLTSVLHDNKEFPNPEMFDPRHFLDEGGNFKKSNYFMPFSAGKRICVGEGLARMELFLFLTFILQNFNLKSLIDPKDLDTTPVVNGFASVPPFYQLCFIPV
# Chain of Cytochrome P450 2D6 (Homo sapiens) (P10635 whole entry, looked up): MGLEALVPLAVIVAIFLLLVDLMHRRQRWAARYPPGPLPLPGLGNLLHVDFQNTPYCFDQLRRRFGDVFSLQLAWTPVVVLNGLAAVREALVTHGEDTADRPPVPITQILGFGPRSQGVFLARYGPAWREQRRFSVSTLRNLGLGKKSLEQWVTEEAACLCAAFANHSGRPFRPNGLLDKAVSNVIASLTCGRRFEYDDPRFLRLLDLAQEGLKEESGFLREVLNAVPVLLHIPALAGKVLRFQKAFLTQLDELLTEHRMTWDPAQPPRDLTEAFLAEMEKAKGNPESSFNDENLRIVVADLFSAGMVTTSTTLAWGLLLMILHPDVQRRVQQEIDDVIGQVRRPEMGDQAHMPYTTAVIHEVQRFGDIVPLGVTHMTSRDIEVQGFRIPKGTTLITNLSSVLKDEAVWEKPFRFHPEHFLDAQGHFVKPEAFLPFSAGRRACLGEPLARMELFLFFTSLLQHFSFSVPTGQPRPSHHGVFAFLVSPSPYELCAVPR
SMILES,Potency [1],Potency [2],Potency [3],Potency [4],Potency [5],Potency [6],"activity change, negative = inhibition [2]","activity change, negative = inhibition [3]","activity change, negative = inhibition [4]","activity change, negative = inhibition [5]"
CC(C)COC(=O)CCCCC(=O)OCC(C)C,inactive,inactive,22.4 µM (active),39.9 µM (active),inactive,inactive,–,–,–,–
Nc1c(NC/C=C\COc2cc(CN3CCCCC3)ccn2)c(=O)c1=O,12 µM (active),–,–,–,–,6.74 µM (active),-27.3% [at 23.6 µM],-15.9% [at 23.6 µM],11.8% [at 23.6 µM],0.241% [at 15.8 µM]
C=CCOc1cc(Cl)ccc1C(=O)NCCN(CC)CC,0.275 µM (active),6.92 µM (active),inactive,2.57 µM (active),9.52 µM (active),17.4 µM (active),–,–,–,–
CC(=O)OC(C(=O)c1ccccc1)c1ccccc1 (centres undefined),35.7 µM (active),8.98 µM (active),31.9 µM (active),40.1 µM (active),inactive,inactive,–,–,–,–
CN(C)CCOCCN(C)CCO,20 µM (active),inactive,inactive,inactive,inactive,inactive,–,–,–,–
O=C1OC(=O)c2cc(Oc3ccc4c(c3)C(=O)OC4=O)ccc21,inactive,inactive,inactive,inactive,inactive,inactive,–,–,–,–
C[C@H]1O[C@H](O[C@H]2[C@H](O)[C@@H](O)[C@@H](O[C@H]3[C@H](O)[C@@H](O)[C@H](O)O[C@@H]3CO)O[C@@H]2CO)[C@H](O)[C@@H](O)[C@@H]1N[C@H]1C=C(CO)[C@@H](O)[C@H](O)[C@H]1O,inactive,inactive,inactive,inactive,inactive,inactive,–,–,–,–
CC(CC(=O)O)CC(C)(C)C (centres undefined),inactive,inactive,inactive,inactive,inactive,inactive,–,–,–,–
CCCOC(=O)CCCCC(=O)OCCC,inactive,20 µM (active),20 µM (active),22.4 µM (active),inactive,inactive,–,–,–,–
O=[Si]=O,inactive,inactive,inactive,inactive,inactive,inactive,–,–,–,–
CCCCCCCCCCCCC,inactive,inactive,inactive,inactive,inactive,inactive,–,–,–,–
CCCCCCCCCCC,inactive,inactive,79.6 µM (active),inactive,inactive,inactive,–,–,–,–
Nc1ccnc(=O)[nH]1,inactive,inactive,inactive,inactive,inactive,inactive,–,–,–,–
CC(=O)OCC(=O)[C@@]1(O)[C@H](OC(C)=O)C[C@H]2[C@@H]3CCC4=CC(=O)C=C[C@]4(C)[C@@]3(F)[C@@H](O)C[C@@]21C,inactive,inactive,inactive,inactive,inactive,–,–,–,–,–
Cc1cc(O)c2c(c1)C(=O)c1cccc(O)c1C2=O,inactive,inactive,inactive,15.5 µM (active),inactive,inactive,–,–,–,–
